Measurements: PubChem BioAssay AID493065 (National Center for Advancing Translational Sciences (NCATS), 2011)
This is one part of the list. Records with an inconclusive call do not appear. Unmarked numbers belong to inactive results. Calls come from the whole dose curve; as a rule, active = well fitted activation curve with a large enough effect; inconclusive = small, poorly fitted or top-dose-only effect; inactive = flat fitted curve, though single readings scatter.

Test: Parental Cell Counter Screen Assay for Epigenetic Modulators: Hit Validation
Conditions: mouse c127i parental cells, 30 h, active compounds read high, concentration not given here
Text: NIH Molecular Libraries Screening Centers Network [MLSCN] NIH Chemical Genomics Center [NCGC] MLSCN Grant: 1 X01 MH079860-01 Assay Provider: Elisabeth D. Martinez, University of Texas SW Medical Center NCGC Assay Overview: This assay is a counter screen for the Locus Derepression (LDR) assay (PubChem AID 1865). The LDR assay detects the derepression of a GFP reporter that is stably integrated in a region of the genome of murine c127i mammary cells that is presumably silenced. Compounds that cause derepression of the locus to express GFP are identified by enumerating GFP positive cells using a laser-scanning microplate cytometer. […] Compounds active in the parental c127i cells are likely fluorescent.
NCGC Assay Protocol Summary: Three hundred cells in 5 uL per well were dispensed into black, clear-bottom 1536-well plates. Twenty-three nL compound was transferred to the assay plate and cells were incubated 30 hours at 37 C. Medium was removed, cells were washed two times with PBS, and fluorescent cells were enumerated as objects between the sizes of 20 to 120 um width and depth using a laser-scanning microplate imager (Acumen Explorer Ex3, TTP Labtech). For further details, see Johnson, RL, Huang, W, Jadhav, A, Austin, CP, Inglese, J, Martinez, ED (2008). A quantitative high-throughput screen identifies potential epigenetic modulators of gene expression. Anal Biochem 375: 237-48.

**Q.** With O=C1NC(=O)N(CCc2ccc(F)cc2)C(=O)/C1=C/C=C/c1ccccc1 as the molecule, how does the fluorescent cell count read?
**A.** Its fluorescent cell count is 3%.
